Drawing on PubChem BioAssay, this text covers outcome and max activity for seven molecules.

Measured potencies and affinities stand elsewhere. Inconclusive results are not listed. Values without a mark were called inactive. Active and inactive are the calls of the source. Unless noted, the rule behind the calls is not given here.

Experiment [1] in a line: general cell-killing toxicity readout – plate reader, dry powder samples, cytotoxicity control for PAX8 inhibitor project, dose response (AID 743021). The conditions noted are these: cell line, non-specific cytotoxicity counter-screen; series mostly up to 35 µM. Background: A counterscreen serves to expose hits that act by an unwanted route or on another target.
Experiment [2] can be described thus: toxicity toward HepG2 liver cells – cell-based, plate reader, cherry-pick, antagonist series, cytotoxicity control, dose response (AID 743416).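 Note: 0% = neutral control wells and -100% = positive control wells.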 Particulars: series mostly up to 26 µM.
A short description of experiment [3]: RMG-1 ovarian cancer cell viability loss – cherry-pick, dose response (AID 687029;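 active = signal drop whose fitted half-maximal concentration is at most twice the top valid dose, in every test run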;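 note: cells exposed to compound for 96 hours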). The conditions noted are these: RMG-1 viability, CellTiterGlo ATP luminescence, 96 h; series mostly up to 35 µM.
Experiment [4] can be described thus: IOSE-T80 viability loss, PAX8-independent line – cell-based, cherry-pick, selectivity assay for PAX8 inhibitor project, dose response (AID 687032;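 active = fitted half-maximal concentration for viability loss no higher than twice the top valid dose, in every repeat run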;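 note: cells exposed to compound for 96 h before reading; 0% = neutral control wells and -100% = 2 µM mitoxantrone kill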). Particulars: CellTiterGlo ATP luminescence, 96 h; series mostly up to 35 µM. (In general: Cellular ATP, detected with luciferase, serves as a proxy for viable cell number.)
Experiment [5] in a line: CMV-driven luciferase expression suppression in HEK293 – cell-based, luminescence, dry powder, counter-screen for Pax8 inhibitor project, dose response (AID 743020;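 active = signal-lowering compounds whose fitted half-maximal concentration is at or below twice the top tested dose in every run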;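 note: HEK293 cells stably expressing the CMV luciferase reporter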). The conditions noted are these: HEK293 CMV-luciferase reporter, SteadyGlo luminescence, 24 h; series mostly up to 35 µM.
A short description of experiment [6]: IGROV1 cell killing – plate reader, dry powder samples, PAX8 inhibitor project, dose response (AID 743043).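 Note: more negative means fewer viable cells or more cytotoxicity.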 The conditions noted are these: IGROV1 ovarian cancer cell cytotoxicity; series mostly up to 35 µM.
A short description of experiment [7]: OVCAR-3 cell viability loss – plate reader, dry powder samples, PAX8 inhibitor project, dose response (AID 743044). Particulars: NIH:OVCAR-3 ovarian cancer cell viability, active compounds read low; at 4.2 µM unless noted.
The nature of experiment [8]: toxicity toward immortalized ovarian surface epithelium – cell-based, plate reader, dry powder samples, cytotoxicity control for PAX8 inhibitor project, dose response (AID 743045).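 Note: 0% = neutral control median and -100% = positive control median; more negative values mean more cell killing.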 The conditions noted are these: IOSE-T80 ovarian epithelial cells; series mostly up to 35 µM.
The nature of experiment [9]: A2780 cell killing – plate reader, dry powder samples, cytotoxicity control, dose response (AID 743046).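 Note: 0% = neutral control wells and -100% = cytotoxic reference compound.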 The conditions noted are these: A2780 ovarian cancer cytotoxicity; series mostly up to 35 µM.
Experiment [10] is described as follows: OVCAR8 cell viability loss – plate reader, dry powder samples, PAX8 project, dose response (AID 743197). Particulars: series mostly up to 35 µM.
Experiment [11] in a line: A549 cell cytotoxicity, dose response, cytotoxicity control, plate reader, cherry-pick, antagonist series (AID 743412).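 Note: 0% = neutral control wells and -100% = positive control wells.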 Particulars: series mostly up to 26 µM.

Regarding `C[C@@H]1O[C@@H](O[C@@H]2C=C3CC[C@@H]4C(CC[C@]5(C)[C@@H](c6ccc(=O)oc6)CC[C@]45O)[C@@]3(C)CC2)[C@H](O)[C@H](O)[C@H]1O` (stereo not given in full), the molecule was called inactive in experiment [1].

Consider `COc1cccc(-c2nc3ccc(N4CCN(C)CC4)cc3[nH]2)c1`, for which, in experiment [2], the call was inactive.

Consider `COC1=C(C)C(=O)C2=C(C1=O)C(CO)N1C(C#N)C3CC4C(C1C2N1CCOC41)N3C` (stereo not given), for which the molecule was called inactive in [3] and in experiment [1].

In the case of `CC(C)(O)/C=C/C(=O)C(C)(O)C1C(O)CC2(C)C3CC=C4C(C=C(O)C(=O)C4(C)C)C3(C)C(=O)CC12C` (stereo not given), the result in experiment [4] and in experiment [1] was inactive.

On to `N#CC(C#N)=NNc1ccc(-n2ccc(C(F)(F)F)n2)cc1`, for which the call in experiment [3] and in experiment [1] was inactive.

As for `COc1ccc(-c2ccc([C@@H]3[C@@H](CO)N4CCCCN(C(=O)Cc5ccccc5)C[C@H]34)cc2)cc1`, the outcome in experiment [5], in experiment [6], in experiment [8], in experiment [9] and in experiment [10] was inactive. For the same molecule, in experiment [7], the max activity was -18.2% [at 35 µM].

`COC(=O)c1ccc(NC(=O)CSc2nc3ccc(N4C(=O)C5C6C=CC(C6)C5C4=O)cc3s2)cc1` (stereo not given): in [11], the molecule was called inactive.
